Only some compounds are listed: those with a hit (about 3.2% of all), similar ones and a draw of the others.
TcdB GH inh: blocks C. difficile toxin B glycohydrolase activity; actives 0.24% (n = 350,000); inhibition, % at 9.99 µM; P18177; AID 652162; TcdB glycohydrolase enzymatic assay, plate reader; in the data active = inhibition above about 10%
Yp Topo-I inh: Y. pestis Topo-I inhibition via cleavage products; Y. pestis Topo-I cleavage product accumulation, plate reader; activity, % at 10 µM; actives 0.064% (n = 360,000); in the data active = activity above about 50%, passing the limit was not always enough
GDH-TPI counter: counter-screen for M. tuberculosis FBA inhibitors: GDH-TPI coupled enzymes | actives 1.2% (n = 360,000) | GDH-TPI coupled enzyme counterscreen, NADH absorbance | inhibition, % at 4.8 µM | AID 588335; in the data active = inhibition above about 30%;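 note: 0% = DMSO wells and 100% = wells lacking the enzyme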
FBA Mtb inh: Mtb fructose-bisphosphate aldolase inhibition; P9WQA3; purified M. tuberculosis FBA, fluorescence read-out; inhibition, % at 1 µM; actives 2.3% (n = 360,000); AID 588726; in the data active = inhibition above about 27%;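 note: 0% = vehicle and 100% = reference inhibitor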
PrPC TRFRET: reduces human prion protein on the cell surface. P04156. cell surface PrPC, TR-FRET read-out. inhibition, % at 13.8 µM. actives 0.43% (n = 370,000). AID 720596; in the data active = inhibition above about 24%; note: 0% = median of the test wells and 100% = reference compound wells
PrPC TRFRET cf: cell surface PrPC inhibition, TR-FRET confirmation; cell surface PrPC level; AID 743200; actives 65% (n = 1,500); shares compounds with PrPC TRFRET; inhibition, % at 13.8 µM; in the data active = inhibition above about 25%
LD9 tox: counter-screen for PrPc inhibitors: cytotoxicity in LD9 cells. luminescence viability. actives 29% (n = 1,500). inhibition, % at 13.8 µM. shares compounds with PrPC TRFRET; in the data active = inhibition above about 9.5%
Numbers without * were called inactive.

`Cc1cc(OCC(C)C)ccc1/C(O)=C1/C(=O)C(=O)N(Cc2cccnc2)C1c1ccncc1` (configuration not stated) gave Yp Topo-I inh -1, GDH-TPI counter 21, FBA Mtb inh -5, PrPC TRFRET 35*, PrPC TRFRET cf 54* and LD9 tox 0.
`CCCCOCCCNc1ncnc2c1[nH]c1ccccc12` gave Yp Topo-I inh 18, GDH-TPI counter 17, FBA Mtb inh 14, PrPC TRFRET 31*, PrPC TRFRET cf 24* and LD9 tox 17*.
`COc1cccc(S(=O)(=O)Nc2ccc3c(c2)[C@H]2C[C@H](CC(=O)O)O[C@@H](CO)[C@H]2O3)c1` gave TcdB GH inh 1.
COc1ccc(C(=O)NCc2ccc3c(c2)cc(C)n3C)cc1OC was read as TcdB GH inh 0, Yp Topo-I inh 14, GDH-TPI counter 3, FBA Mtb inh 0, PrPC TRFRET 45*, PrPC TRFRET cf 8 and LD9 tox -1.
Screening CCC(=O)Nc1ccc2c(c1)C(=O)N(C)C[C@H](OC)[C@@H](C)CN(C(=O)c1cnccn1)[C@H](C)CO2 returned TcdB GH inh 0.
Screening CO[C@H]([C@H](C)/C=C/N(C)C=O)[C@@H](C)C(=O)CC[C@H](C)[C@H](O)[C@H](C)[C@H]1OC(=O)/C=C/C(C)=C/C[C@H](O)C[C@@H]2C=CC[C@@H](C[C@H](OC)[C@@H](CO)[C@@H](OC)C[C@@H](OC)[C@@H]1C)O2 returned PrPC TRFRET 38*, PrPC TRFRET cf 34* and LD9 tox 24*.
CCS(=O)(=O)N1CCC2(CC1)CN(C(=O)c1cccc(F)c1)[C@H](CO)c1c2c2ccc(OC)cc2n1C was read as TcdB GH inh 0.
For COC(=O)C(CC#Cc1ccc2c(c1)[C@]1(C(=O)N2)[C@H](C(=O)N2CCN(c3ncccn3)CC2)[C@H]2C(=O)O[C@H](c3ccccc3)[C@H](c3ccccc3)N2[C@@H]1c1ccc(O)cc1)C(=O)OC the results were TcdB GH inh -9.
CCOC(=O)CNC(=O)CSc1nc2c(C)cccc2cc1CC was read as TcdB GH inh 0, Yp Topo-I inh 3, GDH-TPI counter 1, FBA Mtb inh 5, PrPC TRFRET 71*, PrPC TRFRET cf 107* and LD9 tox -2.
Screening C[C@H](CO)N1C[C@H](C)[C@H](CN(C)C)Oc2cc(C#CCN(C)C)ccc2S1(=O)=O returned TcdB GH inh 1.
O=C(Nc1ccc(N2CCN(C(=O)c3ccccc3)CC2)cc1)c1ccc([N+](=O)[O-])o1 was read as TcdB GH inh 0, Yp Topo-I inh 14, GDH-TPI counter 12, FBA Mtb inh 1, PrPC TRFRET 26*, PrPC TRFRET cf 22 and LD9 tox 93*.
O=C(COc1ccc(Br)cc1Br)NC(=S)Nc1cccc(CO)c1 was read as Yp Topo-I inh -1, GDH-TPI counter 6, FBA Mtb inh -3 and PrPC TRFRET 5.
N#CC(=C=[N-])C1=C(C#N)C(c2ccccc2F)C([n+]2ccccc2)C(O)(C2CC2)N1 (configuration not stated) was read as TcdB GH inh -2, Yp Topo-I inh 3, GDH-TPI counter 13, FBA Mtb inh 5, PrPC TRFRET 63*, PrPC TRFRET cf 22 and LD9 tox 0.
Screening Cn1c(N2CCC(C(N)=O)CC2)nc2c1c(=O)n(Cc1ccc(Br)cc1)c(=O)n2C returned Yp Topo-I inh -9, GDH-TPI counter 7, FBA Mtb inh 4, PrPC TRFRET 26*, PrPC TRFRET cf 29* and LD9 tox 2.
`C[C@@H]1CCCCO[C@H](CN(C)S(=O)(=O)c2cccs2)[C@H](C)CN([C@H](C)CO)C(=O)c2cc(NS(=O)(=O)c3ccc(Cl)cc3)ccc2O1` gave TcdB GH inh 3.
`NC(=O)CSc1nnc2n(-c3ccccc3)c(=O)c3c4c(sc3n12)CCCCC4` gave Yp Topo-I inh 4, GDH-TPI counter 7, FBA Mtb inh -1, PrPC TRFRET 51*, PrPC TRFRET cf 86* and LD9 tox -5.
COc1ccc(CCNc2oc(COc3ccccc3)nc2C#N)cc1 was read as Yp Topo-I inh 24, GDH-TPI counter 4, FBA Mtb inh 4 and PrPC TRFRET 7.

From PubChem
